Experimental data: PubChem BioAssay AID1240 (Sanford-Burnham Center for Chemical Genomics, 2008)
Hit rate of the full screen: of about 50,000 compounds, about 800 (1.6%) showed an effect of 50% or more. This is one part of a sample in which strong results are shown more often than they occur.

molecular target: Bcl-2-like protein 10 (Homo sapiens) (UniProt Q9HD36); assay: TR3 peptide-Bcl-B binding displacers, biochemical primary FP assay, phenotype converters (AID 1240); settings: GST-Bcl-B / FITC-TR3 peptide fluorescence polarization; stronger effect = higher value; compound at 3.75 mg/L;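 also: 0% = Bcl-B with tracer peptide and DMSO and 100% = tracer peptide lacking Bcl-B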
Sequence (Q9HD36 whole entry, looked up): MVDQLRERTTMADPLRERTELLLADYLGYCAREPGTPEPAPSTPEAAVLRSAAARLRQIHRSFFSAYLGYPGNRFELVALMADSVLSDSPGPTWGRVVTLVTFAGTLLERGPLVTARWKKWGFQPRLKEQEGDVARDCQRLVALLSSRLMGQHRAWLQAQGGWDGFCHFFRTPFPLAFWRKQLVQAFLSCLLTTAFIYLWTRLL

SMILES	displacement [%]
C/C(=N/NC(=O)COc1ccc(C)cc1)c1ccc([N+](=O)[O-])cc1	1.6
O=C(N=Nc1c(O)[nH]c2ccc([N+](=O)[O-])cc12)c1ccc2c(c1)OCO2	75.1
Cc1ccc(-c2nc(N/N=C/c3cccc(F)c3)c3ccccc3n2)cc1	5
O=c1/c(=C/c2cccc(Br)c2)sc2nc3ccccc3n12	14.5
CC(=O)Oc1cc2ccccc2cc1O	3.9
O=C(/C=C/Nc1ccccn1)c1ccc(Br)cc1	3
O=C1C(=Cc2ccc(Oc3ccc([N+](=O)[O-])cn3)cc2)C(=O)c2ccccc21	4.6
COc1ccc(C2=N/C(=C\N(C)C)C(=O)O2)cc1	-9
CCOc1cccc(-c2cc(C(=O)Nc3nnc(C)s3)c3ccccc3n2)c1	135
O=C(Nc1ccc(-c2nc3ncccc3o2)cc1)c1cccc(OCc2ccccc2)c1	110
O=c1/c(=C\c2ccc(OCc3ccc([N+](=O)[O-])cc3)cc2)sc2nc3ccccc3n12	4.5
O=C1N/C(=N\N=C\c2ccccc2O)SC1Cc1ccc(Cl)cc1 (stereo not drawn)	8.7
Cc1ccsc1/C=C1\SC(=S)N(c2ccccc2)C1=O	126
C=CCNCCCCOc1ccc(Br)cc1	8.5
COc1ccccc1NC(=O)CSc1nc2ccc(N3C(=O)c4ccccc4C3=O)cc2s1	84.2
Cc1ccc(CN2CCN(/N=C\c3cc(Br)ccc3O)CC2)cc1	-6
COc1ccc2[nH]c3c(c2c1)CCn1c-3nc2scc(-c3ccccc3)c2c1=O	0.2
Cc1ccc(-c2csc(NC(=O)c3ccc(S(=O)(=O)N4CCCCCC4)cc3)n2)cc1	-19
COc1ccc(-c2nc3c(n2O)CCC/C3=N\O)cc1OC	16.6
Cc1ccc(C(=O)O)cc1-n1c(C)ccc1C	83.2
COC(=O)C1=C(C)N(c2ccc(Br)cc2)/C(=C\c2ccc(OCC(=O)Nc3ccccc3OC)cc2)C1=O	20.3
CC(=O)c1ccc(NC(=O)c2ccc3c(c2)C(=O)N(c2ccc(C)c(C)c2)C3=O)cc1	8.9

SMILES	displacement [%]
COc1cccc(-c2nnc(-c3ccncc3)o2)c1	6.6
COc1ccc(-c2nn(-c3ccccc3)cc2/C=c2\sc3nc(-c4ccc(C)cc4)nn3c2=O)cc1	8.3
CC(C)C1=NN2C(=N)/C(=C/c3ccc(Sc4ccc(Cl)cc4)o3)C(=O)N=C2S1	-18.4
CC1(C)NN(c2ccccc2)C(=S)N1c1ccccc1	9.6
CCOc1ccc(NC(=O)c2cc3cc(OC)ccc3oc2=O)cc1	13.8
O=C(Nc1ccc2oc(-c3ccc(Cl)cc3Cl)nc2c1)c1ccc2c(c1)OCCO2	2.1
C=C1CSc2nc(=O)c3c4c(sc3n21)CCC4	11.7
COc1ccc(COC(=O)C2=C(C)NC3=C(C(=O)CCC3)C2c2cccc3ccccc23)cc1 (stereo not drawn)	10.9
O=C(COc1ccc(I)cc1)N/N=C/c1ccc(-c2ccc([N+](=O)[O-])cc2)o1	59
CC(=O)N1C(=O)/C(=C\C(=O)c2ccc([N+](=O)[O-])cc2)c2ccccc21	0.8
Cc1cc(/C=C2\NC(=O)NC2=O)c(C)n1-c1ccc(N(C)C)cc1	3.4
O=C1/C(=C/c2cn(-c3ccccc3)nc2-c2cccs2)SC(=S)N1Cc1ccccc1	115
CCOC(=O)c1ccc(-c2ccc(/C=C3/SC(=S)N(CC)C3=O)o2)cc1	31
Cc1c(NC(=O)CCCN2C(=O)/C(=C/c3ccccc3)SC2=S)c(=O)n(-c2ccccc2)n1C	1.5
O=c1oc2cc([N+](=O)[O-])ccc2nc1/C=C(\O)c1cccs1	94
CCOc1ccc(C(=O)Nc2ccc(-c3nc4ccc(C)cc4o3)cc2)cc1Cl	104
CC(C)OC(=O)c1ccc(NC(=O)c2cncc(Br)c2)cc1	12.3
CC(=O)c1cc(F)c(N2CCN(C(=O)c3ccccc3Br)CC2)cc1C	-5.4
O=C(CCCN1C(=O)/C(=C\c2cccs2)SC1=S)Nc1nccs1	114
C=CCC(C)(CC=C)NC(=O)c1ccccc1[N+](=O)[O-]	-6.9
O=C1NC(=O)C(=Cc2ccc(-c3cc(Cl)c([N+](=O)[O-])cc3Cl)o2)C(=O)N1	81.2
COc1ccccc1C(=O)N1CCN(c2nc3ccc([N+](=O)[O-])cc3s2)CC1	-14

SMILES	displacement [%]
C=CCOc1ccc(/C=C2\C(=O)C(C(=O)OC)=C(C)N2c2ccc(F)cc2)cc1	127
COc1ccc(NC(=O)C(=O)NCc2ccc(C)cc2)c(OC)c1	10.4
N#C/C(=C/c1c[nH]c2ccccc12)C(=O)Nc1cccc(Br)c1	90.7
CCOc1ccc(C(=O)Nc2cccc(C(C)=O)c2)cc1	9
CC1CCc2c(nc3ccccc3c2C(=O)O)C1 (stereo not drawn)	-14.7
COC(=O)CCN1C(=O)/C(=C/c2ccc(OCc3ccc(Cl)cc3)c(OC)c2)SC1=S	24.7
Cc1ccc(SCCNC(=O)CN(c2ccc(C)cc2)S(C)(=O)=O)cc1	-13.4
CCOc1ccc(C(=O)Nc2ccc3oc(-c4ccncc4)nc3c2)cc1Cl	-9.5
C=CCOc1ccc(Cl)cc1/C=C1/SC(=S)NC1=O	-2.6
CCOC(=O)C1=C(O)/C(=C/c2ccc(O)c(OCC)c2)SC1=Nc1ccc([N+](=O)[O-])cc1	-5.5
COc1ccc(/C(N)=N/OC(=O)c2ccc(C)cc2)cc1	-20.8
COc1cc(C=C2C(=O)N(C)C(=O)N(C)C2=O)ccc1OC(C)c1ccccc1 (stereo not drawn)	120
COc1ccccc1N1C(=O)c2ccc3c4c(ccc(c24)C1=O)CC3	13.4
Cc1cc(OCC(=O)NC(C)c2ccccc2)cc(C)c1Cl (stereo not drawn)	1.4
CCCCN1C(=O)/C(=C/C=C/c2ccccc2)SC1=S	-0.6
CCn1c2c(c3cc(C4CCCCC4)ccc31)CCCC2O (stereo not drawn)	2.5
N#C/C(=C\c1cccs1)c1nc(-c2ccc(Cl)cc2Cl)cs1	129
Cc1cccc(NC(=O)CN(c2ccc(C(C)C)cc2)S(=O)(=O)c2ccccc2)c1	2.4
O=C(/C=C/c1ccc(-c2ccc([N+](=O)[O-])cc2)o1)c1cc2ccccc2o1	190
O=C1NC(=S)N/C1=C\c1ccc(Oc2ccc([N+](=O)[O-])cn2)cc1	101
Cc1cccc(N2C(=O)c3ccc(-c4ccc5c(c4)C(=O)N(c4cccc(C)c4)C5=O)cc3C2=O)c1	6.7
CC1=C(C(=O)OC2CCCCC2)C(c2ccc(Br)cc2)NC(=O)N1 (stereo not drawn)	17.5

SMILES	displacement [%]
Cc1cc(/C=C2\SC(=O)NC2=O)c(C)n1C1CCCCC1	8.2
COc1cccc(N2C(=O)C(=O)/C(=C(\O)c3ccccc3)C2c2ccc([N+](=O)[O-])cc2)c1 (stereo not drawn)	4.1
COc1ccc(N(CC(=O)Nc2cccc(C)c2)S(=O)(=O)c2ccc(C)cc2)c(OC)c1	3.6
CCCCOP(=O)(OCCCC)C(Nc1ccccc1)c1ccc(OC)cc1 (stereo not drawn)	52.1
Cc1no[n+]([O-])c1COc1ccc(/C=C2\N=C(c3ccccc3)OC2=O)cc1	-9.9
O=c1c2c(nc3cc(-c4cccc(Cl)c4)[nH]n13)CCS2	34.8
CCOC(=O)c1nc2ccccc2[nH]c1=O	14.3
CC(=O)N=c1cccc(NC(C)=O)n1O	5.8
O=C(c1ccc(-c2ccccc2)cc1)N1CCN(Cc2ccc3c(c2)OCO3)CC1	-1.6
N#Cc1c(NC(=O)c2ccc(C(=O)O)cc2C(=O)O)sc2c1CCCC2	11
CCOc1cc(C(=O)Nc2ccc3c(c2)OCCO3)cc(OCC)c1OCC	-7.7
COc1cc(C=NN2CCN(Cc3ccc(C)cc3C)CC2)cc(Br)c1O	10.3
CCN(CC)c1ccc(/C=C2N=C(/C=C/c3ccccc3)OC/2=O)cc1	-28
CCc1ccc(OCC(=O)Nc2ccc3ccccc3c2)cc1	11.4
O=C1OC(c2ccc(Br)cc2)=C/C1=C\C=C\c1ccccc1	-8.3
O=C(O)CCCCCN1C(=O)C(=O)/C(=C(/O)c2ccccc2)C1c1cccc(F)c1 (stereo not drawn)	-11.9
COc1ccc(NC(=O)C/C(C)=N/NC(=O)c2cnccn2)cc1	-21.6
COc1ccccc1/C=c1\sc2nc(-c3ccc(C)cc3)nn2c1=O	61.7
CC(NC(=O)c1ccccc1)C12CC3CC(CC(C3)C1)C2 (stereo not drawn)	39.3
CCOC(=O)c1c(NC(=O)c2ccc(Cl)cc2)sc(C(=O)Nc2ccccc2OCC)c1C	3.5
COc1ccc(C)cc1NC(=O)COc1ccc(Cl)cc1C	-5.2
O=C(Nc1ccccc1C(=O)O)c1ccc(N2C(=O)C3C4C=CC(C4)C3C2=O)cc1 (stereo not drawn)	-3.6

SMILES	displacement [%]
Cc1cc(C=C2C(=O)NC(=S)NC2=O)c(C)n1-c1cccc(Cl)c1	107
COc1cccc(CN2CCN(C(=O)c3cccc(Cl)c3)CC2)c1	3.6
Cn1c(=O)cc2c3c(c(N4CCCC4)ccc31)C(=O)c1ccccc1-2	38.2
CC(=O)NC1=NC(=O)/C(=C\c2ccc(-c3ccc(Cl)c(C(=O)O)c3)o2)S1	-115
COc1cc2c(NCc3ccco3)cc(O)c(CC(=O)Nc3ccc(Cl)cc3)c2cc1OC	13
COc1ccccc1N1C(=O)c2cccc3c(Cl)ccc(c23)C1=O	22.2
C/C(=N\NC(=O)CCc1c(C)n[nH]c1C)c1ccc(N)cc1	-4
CSc1ccc(/C=C(\NC(=O)c2ccc(C)cc2)C(=O)Nc2cccc(C)c2)cc1	-2.7
CCOc1ccccc1N(CC(=O)NC1CCCCC1)S(=O)(=O)c1ccccc1	10.8
CCOc1ccc(C(=O)Nc2ccc(-c3nc4ccc(C)cc4s3)cc2)cc1	13.3
Cc1ccc2nsnc2c1NC(=O)c1ccc(-c2cccc([N+](=O)[O-])c2)o1	105
COc1ccccc1C1CC(c2ccc(F)cc2)=NN1c1ccccc1 (stereo not drawn)	5.4
O=C(Nc1cccc(NC(=O)c2ccc(Cl)cc2Cl)c1)c1ccc(-c2ccc([N+](=O)[O-])cc2)o1	106
O=C(/C=C/c1ccc(-c2cc(Cl)ccc2Cl)o1)c1ccco1	126
COc1ccccc1C(=O)Nc1nnc(C(C)(C)C)s1	-11.4
N#Cc1c(-c2ccc(F)cc2)c(C#N)c2nc3ccccc3n2c1N	-8
CCOc1cccc(/C=C2/SC(=S)NC2=O)c1O	5.7
CC(=O)c1cccc(N2C(=O)C3CCCCC3C2=O)c1 (stereo not drawn)	-12.9
CCOc1ccc2nc(SC)nc(C)c2c1	-3.6
Cc1ccc(N2CCCCC2)c2c1C(=O)c1ccccc1C2=O	1.1
